AmpC inh no detg – qHTS Inhibitors of AmpC Beta-Lactamase (assay without detergent); P00811; AmpC nitrocefin hydrolysis, absorbance 480 nm, 0.0001% Triton; Potency, µM (top dose mostly 57.1 µM), for inactives: at the highest dose activity change, negative = inhibition, most hits filed as inhibitors; hit rate 0.52% among 330,000;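 further: plate controls were no compound for no effect and no enzyme for full effect; nearly all actives have a fitted effect of over 20% in size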
Target sequence (P00811 whole entry, looked up): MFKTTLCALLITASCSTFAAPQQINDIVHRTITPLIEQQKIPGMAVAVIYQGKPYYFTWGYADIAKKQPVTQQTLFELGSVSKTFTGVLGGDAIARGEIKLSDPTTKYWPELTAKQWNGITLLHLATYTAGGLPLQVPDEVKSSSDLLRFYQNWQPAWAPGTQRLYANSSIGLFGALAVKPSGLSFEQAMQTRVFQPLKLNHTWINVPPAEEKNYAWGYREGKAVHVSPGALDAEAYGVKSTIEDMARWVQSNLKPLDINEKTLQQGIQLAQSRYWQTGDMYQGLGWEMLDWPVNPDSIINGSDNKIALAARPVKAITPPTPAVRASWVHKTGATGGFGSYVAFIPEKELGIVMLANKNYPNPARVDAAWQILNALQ
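20 mM phosphate pH 7.0 + 0.01% (detergent screen) or 0.0001% Triton X-100; 5.3 nM AmpC reagent; cpd preinc 15 min RT; nitrocefin (800 uM stock) to start; A480 q20 s × 4 min; Activity was normalised to no-enzyme and no-compound control wells.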
AMA1 RON2 block – qHTS for Inhibitors of AMA1-RON; Towards Development of Antimalarial Drug Lead: Primary Screen; Potency, µM (doses to about 58.2 µM), for inactives: at the top dose activity change, negative = inhibition, most hits filed as inhibitors; AlphaScreen AMA1-biotinylated RON2 peptide binding; Plasmodium falciparum AMA1 (3D7) - RON2 peptide interaction; hit rate 0.2% among 360,000; AID 720542, 2013;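 further: 0% = vehicle wells and -100% = peptide control; nearly all actives have a fitted effect of over 45% in size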
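AMA1 (3D7) with his tag at 25 nM final met compounds first, then biotinylated RON2 peptide at 25 nM; detection used donor plus acceptor beads, 10 µg/mL apiece, read by AlphaScreen after 30 min at room temperature.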
RE007 growth inh – qHTS Assay for Inhibitors of the HIV-1 protein Vpr. S. pombe RE007 Vpr strain, BacTiter-Glo ATP luminescence, 24 h. Potency, µM (highest dose often 92.2 µM), for the others: at the top dose activity change, negative = less growth, usual class: inhibitors. hit rate 0.21% among 360,000. AID 651644, 2012; active means well fitted falling curve with a large enough effect; inconclusive means small, poorly fitted or top-dose-only effect; inactive means no such curve, though single readings can be large or run the other way; further: nearly all actives have a fitted effect of over 50% in size
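Fission yeast RE007 carrying one integrated HIV-1 vpr copy, seeded at OD 0.01 in PMG+AL medium with 23 nL pinned compound. Grown 24 h at 30 degrees; viability read by BacTiter-Glo luminescence after 5 min.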
AmpC detergent – qHTS Inhibitors of AmpC Beta-Lactamase (assay with detergent). AmpC hydrolysis of nitrocefin, absorbance 480 nm, 0.01% Triton. Potency, µM (series often up to 114 µM), inactives show at the highest dose activity change, negative = inhibition, hits mostly inhibitors. hit rate 0.041% among 370,000. AID 485294, 2010;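 further: 0% = no-compound wells and -100% = no-enzyme wells; nearly all actives have a fitted effect of over 25% in size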
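20 mM phosphate pH 7.0 + 0.01% (detergent screen) or 0.0001% Triton X-100; 5.3 nM AmpC reagent; cpd preinc 15 min RT; nitrocefin (800 uM stock) to start; A480 q20 s × 4 min; Activity was normalised to no-enzyme and no-compound control wells.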
Sm TGR block – qHTS Assay for the Inhibitors of Schistosoma Mansoni Peroxiredoxins. Schistosoma mansoni thioredoxin glutathione reductase (TGR), Q962Y6. purified TGR, DTNB reduction, TNB absorbance 405 nm. Potency, µM (series often up to 114 µM), inactives show at the highest dose activity change, negative = inhibition, actives largely listed as inhibitors. hit rate 3% among 360,000; further: nearly all actives have a fitted effect of over 60% in size
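TGR 20 nM + NADPH 100 uM (dispensed conc.), cpd preinc 15 min RT; start with NADPH (500 uM addition) then DTNB (15 mM addition). Kinetic TNB absorbance, 405 nm filter. Four-parameter Hill fit across titration.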
Active calls of the source: *; [ ] = dose if it differs, or a comment. Shown are actives, neighbours in structure and some others; about 3.2% of the full set was active somewhere. Unless noted, the call rests on the fitted dose curve; in most records, active means well fitted curve in the direction sought with a large enough effect; inconclusive means small, poorly fitted or top-dose-only effect, or another doubt; inactive means no such curve, though single readings can be large; an effect the other way counts as inactive or inconclusive. Unless noted, on the % scale 0 is the no-effect control and ±100 the full control effect; potency means the concentration at half of the fitted maximal effect.

Screening COc1ccccc1N1C(=O)c2cccnc2C1=O returned AmpC inh no detg -2%, AMA1 RON2 block 21%, RE007 growth inh -12%, AmpC detergent 6% and Sm TGR block 56µM*.
For O=C(COC(=O)c1ccc(S(=O)(=O)NCc2ccco2)cc1)NCCC1=CCCCC1 the results were AmpC inh no detg -43%, AMA1 RON2 block -4%, RE007 growth inh -11%, AmpC detergent -1% and Sm TGR block 45µM*.
`O=C(Cc1cccc2ccccc12)Nc1nnc(-c2cccc([N+](=O)[O-])c2)s1` gave AmpC inh no detg -42%, AMA1 RON2 block 9%, RE007 growth inh -7%, AmpC detergent inconclusive and Sm TGR block -9%.
O=C1CC(c2nc3ccccc3[nH]2)CN1c1cccc(Cl)c1 (centres undefined) was read as AmpC detergent 12% and Sm TGR block -1%.
For O=C(NCC(c1ccc2c(c1)OCO2)N1CCN(c2ccccc2)CC1)C(=O)Nc1ccccc1 (centres undefined) the results were AmpC detergent -1% and Sm TGR block -1%.
O=C(NCc1ccco1)C(Cc1ccccc1)N1C(=O)C2C3C=CC(C3)C2C1=O (centres undefined) was read as AmpC inh no detg -8%, AMA1 RON2 block 8%, RE007 growth inh -11%, AmpC detergent 4% and Sm TGR block 22µM*.
`Cc1ccc(NC(=O)c2cc(N3C(=O)C=CC3=O)ccc2N2CCOCC2)cc1Cl` gave AmpC inh no detg 53%, AMA1 RON2 block 0%, RE007 growth inh 7.9µM*, AmpC detergent -7% and Sm TGR block 0.71µM*.
For Cc1cc(C)c2c(NC(=S)NC(=O)c3ccccc3)nn(C)c2n1 the results were AmpC inh no detg 20%, AMA1 RON2 block 6%, RE007 growth inh -7%, AmpC detergent inconclusive and Sm TGR block inconclusive.
`Cc1nnc2c(N3CCN(c4ccccc4F)CC3)nc3ccc(C(=O)c4ccccc4)cc3n12` gave AmpC detergent 15% and Sm TGR block 1%.
O=C(Nc1ccc2oc(-c3cccnc3)nc2c1)c1ccccc1F was read as AmpC detergent 0% and Sm TGR block -7%.
For COc1ccc(S(=O)(=O)N2CCN(Cc3nc4ccc(C)cc4o3)CC2)cc1 the results were AmpC detergent 5% and Sm TGR block 0%.
O=C(O)/C=C/c1ccc(S(=O)(=O)Nc2ccccc2C(=O)Nc2ccc(F)cc2)cc1 was read as AmpC inh no detg -18%, AMA1 RON2 block -10%, RE007 growth inh 1%, AmpC detergent -10% and Sm TGR block 45µM*.
O=C(Nc1ccc(C(=O)N2CCN(c3ccccn3)CC2)cc1)c1ccc(Br)o1 was read as AmpC inh no detg -7%, AMA1 RON2 block -8%, RE007 growth inh -1%, AmpC detergent -3% and Sm TGR block 45µM*.
`O=C(COc1ccccc1F)Nc1ccccc1C(=O)NC1CC1` gave AmpC inh no detg -18%, AMA1 RON2 block 21%, RE007 growth inh -5%, AmpC detergent 1% and Sm TGR block -4%.
COC(=O)CN1C(=O)CSc2ccc(S(=O)(=O)Nc3ccccc3)cc21 was read as AmpC detergent 5% and Sm TGR block 1%.
For Cc1oc(-c2ccccc2F)nc1CS(=O)(=O)CC(=O)N1CCCCCC1 the results were AmpC inh no detg 16%, AMA1 RON2 block -1%, RE007 growth inh -3%, AmpC detergent inconclusive and Sm TGR block 11µM*.
Screening CSc1nnc(NC(=O)c2nc(S(=O)(=O)Cc3cccc(C)c3)ncc2Cl)s1 returned AmpC inh no detg -26%, AMA1 RON2 block 53%, RE007 growth inh -6%, AmpC detergent 11% and Sm TGR block 20µM*.
`CCOc1ccc(C(c2c(O)nc(SC)n(C)c2=O)c2c(O)nc(SC)n(C)c2=O)cc1` gave AmpC inh no detg -29%, AMA1 RON2 block 28%, RE007 growth inh 4%, AmpC detergent 3% and Sm TGR block 16µM*.
Cc1ccc(C(=O)CSc2ncc3c(n2)-c2ccccc2N(Cc2ccc(Cl)cc2)S3(=O)=O)cc1 was read as AmpC detergent -9% and Sm TGR block 2%.
CCNc1oc(-c2ccccc2F)nc1S(=O)(=O)c1ccccc1 was read as AmpC inh no detg -29%, AMA1 RON2 block -17%, RE007 growth inh -7%, AmpC detergent 1% and Sm TGR block 40µM*.
`O=C(/C=C/c1ccco1)Nc1ccc2nn(-c3ccccc3)nc2c1` gave AmpC inh no detg inconclusive, AMA1 RON2 block -14%, RE007 growth inh 4%, AmpC detergent -12% and Sm TGR block 32µM*.
O=C(Nc1ccc(F)cc1)C1CCN(c2nc3ccccc3nc2C(F)(F)F)CC1 was read as AmpC detergent 0% and Sm TGR block 10%.
`COc1ccc(C(=O)NCC(=O)Nc2cccc(S(=O)(=O)NCc3ccco3)c2)cc1OC` gave AmpC inh no detg -11%[11.4 µM], AMA1 RON2 block 9%, RE007 growth inh 12%, AmpC detergent -1% and Sm TGR block 45µM*.
For Cc1cc(SCC(=O)NC2(C#N)CCCCC2)nc2c(C)cccc12 the results were AmpC inh no detg 32µM*, AMA1 RON2 block 5%, RE007 growth inh 11%, AmpC detergent -15% and Sm TGR block 3%.
For O=C(CCc1ccccc1)NNC(=S)NC(=O)c1ccccc1 the results were AmpC inh no detg -27%, AMA1 RON2 block 99%, RE007 growth inh inconclusive, AmpC detergent -14% and Sm TGR block 8%.
For c1coc(-c2nc3nc4ccccc4nc3n2CC2CCCO2)c1 (centres undefined) the results were AmpC inh no detg 29%, AMA1 RON2 block 2%, RE007 growth inh 1%, AmpC detergent -2% and Sm TGR block 50µM*.
`O=S(=O)(c1ccc(Cl)cc1)c1nnn2c1nc(NCc1ccccc1)c1sccc12` gave AmpC detergent -4% and Sm TGR block -2%.
`Cc1ccc(C)n1-c1nnc(N2CCCC(C(=O)NCc3cccc(Cl)c3)C2)s1` (centres undefined) gave AmpC detergent 24% and Sm TGR block -29%.
Screening COc1ccc2[nH]c(=O)c(CN(Cc3cccs3)Cc3nnnn3Cc3ccccc3)cc2c1 returned AmpC inh no detg 17%, AMA1 RON2 block -3%, RE007 growth inh -6%[3.69 µM], AmpC detergent -14% and Sm TGR block 0%.

High-throughput results (PubChem)
